# In the library only some 4.8% were active in any assay of this set; here they are far more common.
# NR1D1 modulator = Rev-erb alpha (human) modulation. Rev-erbα–FITC-DNA binding, fluorescence polarization, 90 min. hit rate 0.79% among 370,000. activity, % at 10 µM. AID 1259318;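 active = activity above about 14%, limit read from the data; passing the limit was not always enough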;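 also: 0% = DMSO wells with 35 nM protein and 100% = DMSO wells with 750 nM protein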
# Target sequence (P20393 whole entry, looked up): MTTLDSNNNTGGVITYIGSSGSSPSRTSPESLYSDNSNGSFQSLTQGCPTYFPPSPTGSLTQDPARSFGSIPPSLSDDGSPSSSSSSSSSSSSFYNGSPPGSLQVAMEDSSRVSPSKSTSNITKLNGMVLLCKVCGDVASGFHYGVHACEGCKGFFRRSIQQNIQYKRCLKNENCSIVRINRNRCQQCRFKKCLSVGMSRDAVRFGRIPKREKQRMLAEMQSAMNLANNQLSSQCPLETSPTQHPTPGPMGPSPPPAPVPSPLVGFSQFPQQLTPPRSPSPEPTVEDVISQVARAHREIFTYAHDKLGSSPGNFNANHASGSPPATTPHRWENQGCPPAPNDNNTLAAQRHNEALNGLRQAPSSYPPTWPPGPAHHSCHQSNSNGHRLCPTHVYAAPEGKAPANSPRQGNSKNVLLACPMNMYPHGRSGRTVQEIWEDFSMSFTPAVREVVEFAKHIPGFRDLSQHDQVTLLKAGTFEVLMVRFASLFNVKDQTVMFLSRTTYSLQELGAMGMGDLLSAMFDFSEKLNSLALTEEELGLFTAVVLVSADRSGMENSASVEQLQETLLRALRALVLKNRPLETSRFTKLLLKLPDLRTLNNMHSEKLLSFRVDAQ
# hgDAF-12 ag = activates the H. glycines DAF-12 receptor ligand-binding domain; AID 687014; activation, % at 6.8 µM; hit rate 1.8% among 370,000; HEK293 GAL4-hgDAF12 UAS-luciferase reporter, agonist luminescence; normalized to butyrate control;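 active = activation above a cutoff set at the mean of all screened compounds plus 3 SD, cut at about 10% in these data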;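 also: 0% = DMSO wells and 100% = sodium butyrate wells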
# ssDAF-12 act = S. stercoralis DAF-12 activation, primary screen; HEK293 ssDAF-12/GRIP1 lit1-tk-luc reporter, luminescence; % of 3 µM dafachronic acid response; activation, % at 6.8 µM; hit rate 1% among 370,000; AID 652126;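 active = activation above the mean over all tested compounds plus 3 SD, cut at about 0.9% in these data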;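 also: 0% = DMSO-only wells and 100% = 3 µM delta7-dafachronic acid wells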
# DAX1 inh-1 = DAX1 (NR0B1) inhibition, primary screen; HEK293T StAR-luciferase reporter, SF-1/DAX-1 repression relief; inhibition, % at 6.8 µM; hit rate 1.1% among 370,000;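 active = inhibition above the mean over all tested compounds plus 3 SD, cut at about 3.6% in these data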;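 also: 0% = DAX-1 cells with DMSO and 100% = cells lacking DAX-1 with DMSO; higher inhibition means more luminescence from relief of DAX-1 repression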
# DAX1 inh-2 = inhibits human nuclear receptor DAX1; P51843; HEK293 Gal4-DAX1 luciferase reporter, luminescence; inhibition, % at 6.75 µM; hit rate 0.99% among 340,000; AID 504766;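 active = inhibition above the mean over all tested compounds plus 3 SD, cut at about 4.2% in these data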;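 also: 0% = DAX1-transfected cells with DMSO and 100% = empty-vector control cells with DMSO; inhibition shows as a rise in luminescence from relieved DAX1 repression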
# hcDAF12 agonist = activates DAF-12 receptor from parasite H. contortus; HEK293 hcDAF-12 lit1-tk-luc reporter, luminescence; 0% DMSO, 100% Δ7-dafachronic acid; activation, % at 6.8 µM; hit rate 1.4% among 370,000; AID 652067;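 active = activation above the mean of all tested compounds plus 3 SD, cut at about 5.5% in these data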;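 also: 100% = response to 3 µM Δ7-dafachronic acid high control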
# * hit, by the source's call; · = no result given.
SMILES,NR1D1 modulator,hgDAF-12 ag,ssDAF-12 act,DAX1 inh-1,DAX1 inh-2,hcDAF12 agonist
Cc1ccc(OCCSc2nc3ncnc(N)c3[nH]2)cc1,3,0,-2,1,4.3*,-1
CC(Oc1ccc2ccc(=O)oc2c1)C(=O)NCC1CCC(C(=O)O)CC1 (stereo not given),-1,-2,0,1,4.7*,-1
O=C(NC(=S)N1CCCc2ccccc21)c1ccc([N+](=O)[O-])cc1,3,1,0,0,-1,5.6*
O=C(OCc1cn(Cc2ccccc2C(F)(F)F)nn1)N1CCOCC1,6,3,-1,0,·,-1
NC(=O)C1CCN(C(=O)Nc2csc3ccccc23)CC1,5,1,1.0*,0,·,2
Cc1nc2c(cc1C#N)C(=O)c1ccccc1-2,2,-1,-1,1,0,-1
COC(=O)CNC(=O)c1ccccc1,-4,2,-1,-1,3,-1
Cc1ccccc1N1CC(O)(c2cccs2)[N+]2=C1CCCC2 (stereo not given),-3,0,1.8*,-1,0,0
CCC(C)(C)NC(=O)C1CCN(c2nc(OC)nc(OC)n2)CC1,-1,-3,-1,0,6.1*,-1
CC(=O)NCCc1nc2cc(NC(=O)c3cccs3)ccc2n1C,4,-2,-2,1,0,3
CCOC(=O)c1cc(C(=O)Nc2ccc(C)c(F)c2)nn1C,-3,11*,-1,3,3,5
CC1OC(Nc2cccc3ccccc23)C(O)C(O)C1O (stereo not given),-4,2,1.8*,-2,-1,2
CN[C@@H]1[C@H](OC2[C@H](O[C@H]3[C@H](O)[C@@H](O)[C@H](N=C(N)N)[C@@H](O)[C@@H]3N=C(N)N)O[C@@H](C)[C@]2(O)C=O)O[C@@H](CO)[C@H](O)[C@H]1O (stereo not given in full),-5,·,·,·,·,·
COc1cccc(/C=C2/Sc3ccc(C(=O)NCCCN4CCCC4)cc3NC2=O)c1,0,0,-1,3.7*,1,-2
CCN(CC)C(=S)Nc1c(C)n(C)n(-c2ccccc2)c1=O,2,-4,-2,0,4.5*,0
Cc1ccc(NC(=O)Cc2cccc(OC(F)F)c2)c(S(=O)(=O)N2CCOCC2)c1,-8,0,-2,-1,·,-1
CCSc1nc2cc(C(=O)OC)ccc2c(=O)n1CC,6,1,-1,0,0,-1
CCCc1cc(C(=O)Nc2ccc(CC)cc2)no1,-5,11*,0,2,3,5
O=C(Nc1ccc(F)cc1)c1cccc2c1C(=O)N(CC1CCCO1)C2 (stereo not given),4,1,-1,2,4.2*,-4
Cc1ccc2nc(N3C(=O)CNC3=S)sc2c1,5,6,0,2,·,4
CCN(CC)c1ccc([C@H]2[C@@H]3CCCC[C@]3(O)CCN2CC(=O)NCc2ccco2)cc1,-6,0,-1,0,4.7*,-2
COc1ccccc1CN1CCN(Cc2nc(-c3cccs3)no2)CC1,1,3,-1,1,0,1
COc1ccc([C@@]23CCN=C2c2[nH]c4ccccc4c2CCN3)c(N)c1,-5,-1,-1,·,·,5
O=C(NN=Cc1cccc(OCc2ccccc2)c1)c1cc(-c2ccc(Cl)cc2)n[nH]1,4,3,-1,0,·,-1
CCCC1CCC2(CCCN2CCOC(=S)NCc2cccc(C)c2)CC1 (stereo not given),0,4,-2,·,·,0
SMILES,NR1D1 modulator,hgDAF-12 ag,ssDAF-12 act,DAX1 inh-1,DAX1 inh-2,hcDAF12 agonist
C[C@@H]1COc2cc(F)ccc2S(=O)(=O)N1C,10,-2,0,0,·,0
CNC(=O)CSc1nc2c([nH]c3ccccc32)c(=O)n1CCOC,2,2,1,0,-1,5.6*
Cc1ccc(S(=O)(=O)NCC(=O)OCC(=O)Nc2ccccc2OC(F)F)cc1,-2,-1,-1,0,5.9*,-1
O=C1CCCC2=C1C1(CCCCC1)N=C(Nc1nc3ccccc3o1)N2,1,0,-1,0,2,-2
COc1ccc2c(C(=O)c3ccc(C)cc3)n(Cc3ccc(C(N)=O)cc3)[n+]([O-])c2c1,-4,10,2.1*,2,2,11*
COc1ccc2nc(/N=C/c3c(C)[nH]n(-c4ccc(C)cc4)c3=O)sc2c1,-4,5,0,2,0,5.6*

# Screening results: PubChem BioAssay, several laboratories
